Test results from PMC12864922, “TDP-43 directly inhibits mRNA accumulation in neurites through modulation of mRNA stability”.
The full ranking holds about 9,900 sequences; the median of “r (bound/input frequency ratio)” is about 0.7, and the highest 2% start at about 6.5. The sample as a whole holds a higher share of the highest values than the screen did.

B1: ENSMUSG00000042529.435|Kcnj12|146:150 (ssRNA)
RNA: GGGAGUUCUACAGUCCGACGAUCGCUUCGAUAUCCGCAUGCUAAGAGAGAGAGAGAGAGAGAGAGAGAGAGAGAGAGAGAGAGCUGCACAGGAUGAAGCAGCUGCCCUGAGCCCAUCUGGUGCUGUGCACCUGGUCCUUGUCCAGCCGAGGGCCUGGGGGCAGAAGAACACACCAUAGGGAGGCCCUUCAUACGGUGUCUGCCCUAUGUGAGGUCAUAGAAUGUUAAAUCUAUUUUAAACGGUGAAACUGGAGAAUUUUCAUGUUAUUUUCAAUAAUAGUGGUAUCUAAAGAUGUAGGCAACACUCUUGCGGUCGCACUAGUGUGGAAUUCUCGGGUGUCAAGG
B2: ENSMUSG00000035202.98|Lars2 (ssRNA)
RNA: GGGAGUUCUACAGUCCGACGAUCGCUUCGAUAUCCGCAUGCUAUCCUGCUCAGUACGAGAGGAACCGCAGCUAGCUUGUGUCUCCAGUGUCUUUUACCAUCACAGGCCCUGGCUCUGUGCUACCUCCCUAGAAUACCUGUGGUUCAUCACCUUCAGCUCACACUCCAUUCAGACAAUGCUCACUUAGGCCUACAAGCAAGGGAGAGGCUUAAGCACAAGGUCUUUAAGCUUGAUACUGUGCCUGGUCUCAAUGCCUAGAAAUUCCAACUUAACUGUCGCUAUCAUAAAGGAUUUUAAAUUUUUCUCUUGCGGUCGCACUAGUGUGGAAUUCUCGGGUGUCAAGG
B3: ENSMUSG00000090935.628|Synj2bp (ssRNA)
RNA: GGGAGUUCUACAGUCCGACGAUCGCUUCGAUAUCCGCAUGCUAGUCUUAAACUGAUUAGUAACACUAUGACUUACCCUGAGAUCUAAGUAUUGCUAUAAAGAGACUGAAGAGGAGAGAAUAAAGUAUUUUCCUAGGACUACAUAGUUGGUAAAAGAGAAUCAUGAUUUAAACUCUGGACUAUGGAUGGCAGUAUCAGUAAUAUUCCCUCAUAGCUAGCAGUCCUCAUGCAAGGUCUCUGAACAAAAGCAACGUAUCACCUGCAAAUGCUUGGGUUUCAUCCCAUUCUUAUGGAGUGAGAUGAGCUCUUGCGGUCGCACUAGUGUGGAAUUCUCGGGUGUCAAGG
B4: ENSMUSG00000061578.1408|Ksr2|69:73 (ssRNA)
RNA: GGGAGUUCUACAGUCCGACGAUCGCUUCGAUAUCCGCAUGCUACUCCACGGACCUCAGGCCCACUGUUUUCUCCAUGUCUGUCUGUACUGACUGUUGCAGAAUGAGCUGAUCAUACAUCUUGAUUCUCCAUUUUCCUUCUGGACCACAUGUCUCUUCCUUUUCCUUUUUAGAUCUGUCUUGCUCUCUGUCUCUCUCACUCAUUGCCAACAUGUUGCUGGGAAAGAAUAUUUGAUUUAGAUGCCAAUCAGGAAGGCAAGUAGGAUGGAUGGAUGAGUGAGUGGAUAGGUAGGUAUAUAAAUGGACUCUUGCGGUCGCACUAGUGUGGAAUUCUCGGGUGUCAAGG
B5: ENSMUSG00000031028.69|Tub|109:121;139:143 (ssRNA)
RNA: GGGAGUUCUACAGUCCGACGAUCGCUUCGAUAUCCGCAUGCUAUGGAGGUACAGAGGGAGAGGAAGCACAAGCCUGGCUGCUGUGGCUCAGCCAUCCACUCAGCCUACGAGUCAGAGACAGUGGGUGUCCCGGGAAGCAGGGGUACAGUGACACACACACAUACUACAGGGCACUCAAGCUCAUACUAGAAAAAGCUCUGGUGGUCAGCAGAAAGCACUCCCACUUCAAAAGGGCCCAUUAGGCCCAAAGGGGGUUAGGAGUGGUAGGGAUAGGUGCGUGGCAGGUCCCUGCUAGGAUUGCAGCUCUUGCGGUCGCACUAGUGUGGAAUUCUCGGGUGUCAAGG
B6: ENSMUSG00000028439.266|Fam219a|244:248 (ssRNA)
RNA: GGGAGUUCUACAGUCCGACGAUCGCUUCGAUAUCCGCAUGCUAUGCUGGUCUGGUCUGAGGGAGGAAAGCUGAGGCUGUAGCUCAGUGAGAUGGUGGCUCUCCCAUGGCUGAAGACAAGUGCAAGCAGAGAGAGCCUCAGGCUGCUGGGCCUCGGACCCACGAGCCUCCUCUCACUGAGCCAGUGCGGCCAGAGUGUCUCUCCUUCAGGCGCCCCACAUGCCAGCAUUUCCACCCUCUGGAUUCUCCUCACAUGUCACUCUCCAGGUGCCGGGGCCUAGAGUGGGCCACACAGAAGGAGGAGUCUCUUGCGGUCGCACUAGUGUGGAAUUCUCGGGUGUCAAGG
B7: ENSMUSG00000042529.487|Kcnj12 (ssRNA)
RNA: GGGAGUUCUACAGUCCGACGAUCGCUUCGAUAUCCGCAUGCUAGAUGUGCGUCUCACUGGCCUCUGCCUGCCUCUCCCGCCUGCGGAGCACUUACACUUCCUGGGGCCCCUGCAGCUGGACCAUGUACAGGGCUCCCUGGGGCUUGUCCUCAGGGGCAGAGAAGGACAUGGUGGCAGCAGCACUGAGAACAGGAGCAUGGCCUCUCUCAGACCCCAGGGCAGUCAUUCAGUCUUUUCCAUGGACACUCCCCACCGCUCCACAUACUGCCUCCGCCUCAUUCUUGGGCUCUUCCUGCCUUGCUGCUCUUGCGGUCGCACUAGUGUGGAAUUCUCGGGUGUCAAGG
B8: ENSMUSG00000004113.203|Cacna1b (ssRNA)
RNA: GGGAGUUCUACAGUCCGACGAUCGCUUCGAUAUCCGCAUGCUAGCAUCGUGGAUGAGGUACGGCCUCAGGAAGCAUCGGGUGGAUUGGGUGGGAGCUGCUCAGAGCAGCACGGGGGCUUGUGUCUUAGGGACAUUGACAGUGUCCAUCAGCAUGUCAGAGAAGCAGCUGUAGUGCCCGUGUUUCUCCCUGAGUCAUGGGUUCUGAAGAAGCCAGAGCGGCACAAUGCGUGCUUGCAUGAGGCACUUUCAGCCUUUUUAAAUCUGACUCUCAGGGAUGGGAUGCCUGCCAAGUAGGGUGUAAUCCUCUUGCGGUCGCACUAGUGUGGAAUUCUCGGGUGUCAAGG
B9: ENSMUSG00000058297.38|Spock2|23:27;31:44;53:64;78:84;93:102;108:133 (ssRNA)
RNA: GGGAGUUCUACAGUCCGACGAUCGCUUCGAUAUCCGCAUGCUAUCCAGUGGGGGAGGACUGGGGACACACGCUACACACAUACACACAUAUGAGAACACACACAUACAUGUGAGAUGUGACACACACAUGUGAGAACACACAUACUGAGAACACACACACACACACACACACACACAUGUGAGUCACCCAAAGGUCCCUAUGUUAUUGAUUUUCAAAUGCACACUUUCACACACAAGGAUACACUAACAGACCAAAAUCAAUGAGAUGUCCCUGAUCCUGCCCCUCAGCCCAACACCUGGAAUCUCUUGCGGUCGCACUAGUGUGGAAUUCUCGGGUGUCAAGG
B10: ENSMUSG00000058297.40|Spock2 (ssRNA)
RNA: GGGAGUUCUACAGUCCGACGAUCGCUUCGAUAUCCGCAUGCUAGGACUGGGGAGUGUGGCUUGUGUGUAUGUGUGAUAUGAGAUGUGUGUGUAUGAUGUGAGAUGUGAGUGUGUGAUGUGAGAUGUGUGUAUGUGAGAUGUGUGUGUGUGUGUGUGUGUGUGUGAUGUGAGUCACCCAAAGGUCCCUAUGUUAUUGAUUUUCAAAUGCACACUUUCACACACAAGGAUACACUAACAGACCAAAAUCAAUGAGAUGUCCCUGAUCCUGCCCCUCAGCCCAACACCUGGAAUCCCUGCCCUGCCCUCUUGCGGUCGCACUAGUGUGGAAUUCUCGGGUGUCAAGG
B11: ENSMUSG00000058297.38|Spock2 (ssRNA)
RNA: GGGAGUUCUACAGUCCGACGAUCGCUUCGAUAUCCGCAUGCUAUCCAGUGGGGGAGGACUGGGGAGUGUGGCUUGUGUGUAUGUGUGAUAUGAGAUGUGUGUGUAUGAUGUGAGAUGUGAGUGUGUGAUGUGAGAUGUGUGUAUGUGAGAUGUGUGUGUGUGUGUGUGUGUGUGUGAUGUGAGUCACCCAAAGGUCCCUAUGUUAUUGAUUUUCAAAUGCACACUUUCACACACAAGGAUACACUAACAGACCAAAAUCAAUGAGAUGUCCCUGAUCCUGCCCCUCAGCCCAACACCUGGAAUCUCUUGCGGUCGCACUAGUGUGGAAUUCUCGGGUGUCAAGG
B12: ENSMUSG00000058297.39|Spock2 (ssRNA)
RNA: GGGAGUUCUACAGUCCGACGAUCGCUUCGAUAUCCGCAUGCUAGGGGGAGGACUGGGGAGUGUGGCUUGUGUGUAUGUGUGAUAUGAGAUGUGUGUGUAUGAUGUGAGAUGUGAGUGUGUGAUGUGAGAUGUGUGUAUGUGAGAUGUGUGUGUGUGUGUGUGUGUGUGUGAUGUGAGUCACCCAAAGGUCCCUAUGUUAUUGAUUUUCAAAUGCACACUUUCACACACAAGGAUACACUAACAGACCAAAAUCAAUGAGAUGUCCCUGAUCCUGCCCCUCAGCCCAACACCUGGAAUCCCUGCCUCUUGCGGUCGCACUAGUGUGGAAUUCUCGGGUGUCAAGG
B13: ENSMUSG00000058297.37|Spock2 (ssRNA)
RNA: GGGAGUUCUACAGUCCGACGAUCGCUUCGAUAUCCGCAUGCUACCUGGCUCCAGUGGGGGAGGACUGGGGAGUGUGGCUUGUGUGUAUGUGUGAUAUGAGAUGUGUGUGUAUGAUGUGAGAUGUGAGUGUGUGAUGUGAGAUGUGUGUAUGUGAGAUGUGUGUGUGUGUGUGUGUGUGUGUGAUGUGAGUCACCCAAAGGUCCCUAUGUUAUUGAUUUUCAAAUGCACACUUUCACACACAAGGAUACACUAACAGACCAAAAUCAAUGAGAUGUCCCUGAUCCUGCCCCUCAGCCCAACACCCUCUUGCGGUCGCACUAGUGUGGAAUUCUCGGGUGUCAAGG
B14: ENSMUSG00000058297.41|Spock2 (ssRNA)
RNA: GGGAGUUCUACAGUCCGACGAUCGCUUCGAUAUCCGCAUGCUAGGGAGUGUGGCUUGUGUGUAUGUGUGAUAUGAGAUGUGUGUGUAUGAUGUGAGAUGUGAGUGUGUGAUGUGAGAUGUGUGUAUGUGAGAUGUGUGUGUGUGUGUGUGUGUGUGUGAUGUGAGUCACCCAAAGGUCCCUAUGUUAUUGAUUUUCAAAUGCACACUUUCACACACAAGGAUACACUAACAGACCAAAAUCAAUGAGAUGUCCCUGAUCCUGCCCCUCAGCCCAACACCUGGAAUCCCUGCCCUGCCUAAUCACUCUUGCGGUCGCACUAGUGUGGAAUUCUCGGGUGUCAAGG

biological target: TDP-43 (Homo sapiens, UniProt Q13148 1-414); experiment: RNA Bind-n-Seq with designed 260-mer pool; 25 mM Tris-HCl, 150 mM KCl, 3 mM MgCl2, BSA (printed 500 mg/mL), 20 units/mL SUPERase IN; pH not stated; 500 nM RNA pool, 1 h, 4 C; TDP-43 5, 50, 500 nM; high values mean tight binding; conditions: protein: recombinant; tags: SBP (GST cleaved off with PreScission; pGEX-GST-SBP)
Sequence (Q13148 whole entry): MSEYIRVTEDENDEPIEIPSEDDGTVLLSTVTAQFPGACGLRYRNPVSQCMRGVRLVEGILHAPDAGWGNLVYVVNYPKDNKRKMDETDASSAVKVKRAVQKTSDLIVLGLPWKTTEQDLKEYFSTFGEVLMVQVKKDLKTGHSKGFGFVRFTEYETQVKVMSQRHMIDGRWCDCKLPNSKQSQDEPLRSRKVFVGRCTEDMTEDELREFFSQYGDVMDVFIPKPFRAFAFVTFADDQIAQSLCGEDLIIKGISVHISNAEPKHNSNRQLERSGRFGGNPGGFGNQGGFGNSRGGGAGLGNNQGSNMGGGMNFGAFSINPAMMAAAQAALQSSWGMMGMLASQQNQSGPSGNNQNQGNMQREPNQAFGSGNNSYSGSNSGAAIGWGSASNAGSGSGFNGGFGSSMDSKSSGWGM
Method in brief: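 Recombinant SBP-tagged TDP-43 at 5, 50 or 500 nM was captured on streptavidin beads, then incubated 1 h at 4 °C with 500 nM of an in vitro-transcribed 260-nt 3′ UTR oligo pool in 25 mM Tris-HCl, 150 mM KCl, 3 mM MgCl2, BSA and SUPERase IN. Bound RNA was washed, eluted with biotin, reverse transcribed, PCR-amplified and sequenced. Binding is R, each oligo's mapped-read-normalized abundance in the bound sample divided by its abundance in input. Duplicates used two independent protein batches.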

| Binder | binding signal |
| --- | --- |
| B1 | 4.76 R (bound/input frequency ratio) |
| B2 | 0.339 R (bound/input frequency ratio) |
| B3 | 0.125 R (bound/input frequency ratio) |
| B4 | 0.845 R (bound/input frequency ratio) |
| B5 | 0.841 R (bound/input frequency ratio) |
| B6 | 0.614 R (bound/input frequency ratio) |
| B7 | 0.428 R (bound/input frequency ratio) |
| B8 | 1.21 R (bound/input frequency ratio) |
| B9 | 2.11 R (bound/input frequency ratio) |
| B10 | 8.17 R (bound/input frequency ratio) |
| B11 | 6.55 R (bound/input frequency ratio) |
| B12 | 5.98 R (bound/input frequency ratio) |
| B13 | 6.03 R (bound/input frequency ratio) |
| B14 | 5.21 R (bound/input frequency ratio) |
